These results are taken from PubChem BioAssay.

Structures are written as SMILES. “And” between values parts separate entries of the source, which are not always exact repeats. Identical values can stand only once. Results filed as inconclusive are left out. The source made the active and inactive calls.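 How the source made its calls, unless noted: active means compounds whose cell count with miR-34 switched on is under 0.7 times the count with it off; inactive means the rest.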

As a reminder, the IC50 is the point on the concentration scale where inhibition reaches its midpoint.

The first test can be described thus: SU-DIPG-XXV glioma cell viability, MIPE5.0 library, qHTS (AID 1347068; cut-off not given, nearly all actives have IC50 up to about 30 µM;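 on IC50: cells exposed to compound for 48 hours before viability readout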).
Details: not given
Consider `O=C(CCCCCCC(=O)Nc1ccc([C@H]2O[C@@H](CSc3nc(-c4ccccc4)c(-c4ccccc4)o3)C[C@@H](c3ccc(CO)cc3)O2)cc1)NO`, for which the compound was classed as inactive.

Regarding `CS(=O)(=O)N1CCc2c(-c3cnc(N)nc3)nc(N3CCOCC3)nc21`, the IC50 is 934 nM (active).

As to `Nc1ccn([C@@H]2O[C@H](CO)[C@@H](O)C2(F)F)c(=O)n1`, the call was inactive.

In the case of `CC(=O)Oc1cc2c(s1)CCN(C(C(=O)C1CC1)c1ccccc1F)C2` (stereo not drawn), the call was inactive.

The nature of a further test: sensitizers of A549 cells to miR-34 induction, primary screen, imaging, A549 dox-inducible miR-34, nuclei and caspase counts (AID 1347080). The settings on record: A549 miR-34 inducible, Hoechst nuclei count, 48 h; stronger effect = lower value; cell number ratio, induced over uninduced.
Take `O=C(Nc1nc2cccc(-c3ccc(CN4CCS(=O)(=O)CC4)cc3)n2n1)C1CC1`: the fold change was 0.924 (inactive).

Consider `CNC(=O)c1cc(Oc2ccc(NC(=O)Nc3ccc(Cl)c(C(F)(F)F)c3)c(F)c2)ccn1`, for which the fold change is 0.87 (inactive).

Take `Nc1cccc(-c2cc3c(Oc4cccc(O)c4)ncnc3[nH]2)c1`: the fold change is 1.45 (inactive).

With `CC(C)(O)CC(=O)NCCn1ccc2ncnc(Nc3ccc(Oc4cccc(C(F)(F)F)c4)c(Cl)c3)c21`, the fold change was 0.965 (inactive).

On to `CNC(=O)c1cc(COc2nnc(Nc3ccc(Cl)cc3)c3ccoc23)ccn1`, for which the fold change is 0.883 (inactive).

Regarding `COc1cc2ncnc(Nc3cccc(Cl)c3)c2cc1OC`, the fold change was 1.29 (inactive) and 1.02 (inactive) and 0.9 (inactive).

For the compound `CS(=O)(=O)N1CCc2c(-c3cnc(N)nc3)nc(N3CCOCC3)nc21`, the fold change was 0.998 (inactive).

Take `Nc1ccn([C@@H]2O[C@H](CO)[C@@H](O)C2(F)F)c(=O)n1`: the fold change is 0.809 (inactive).

With `CC(=O)Oc1cc2c(s1)CCN(C(C(=O)C1CC1)c1ccccc1F)C2` (stereo not drawn), the fold change is 0.891 (inactive) and 0.933 (inactive).

Staying with this test, now noted: A549 miR-34 inducible, Hoechst nuclei count, 48 h; measured here: relative caspase fold change +Dox/-Dox.
As to `O=C(Nc1nc2cccc(-c3ccc(CN4CCS(=O)(=O)CC4)cc3)n2n1)C1CC1`, the fold change is 0.426.

Regarding `CNC(=O)c1cc(Oc2ccc(NC(=O)Nc3ccc(Cl)c(C(F)(F)F)c3)c(F)c2)ccn1`, the fold change is 0.959.

Turning to `Nc1cccc(-c2cc3c(Oc4cccc(O)c4)ncnc3[nH]2)c1`, the fold change was determined as 0.507.

For `CC(C)(O)CC(=O)NCCn1ccc2ncnc(Nc3ccc(Oc4cccc(C(F)(F)F)c4)c(Cl)c3)c21`, the fold change came to 0.647.

On to `CNC(=O)c1cc(COc2nnc(Nc3ccc(Cl)cc3)c3ccoc23)ccn1`, for which the fold change is 0.896.

Regarding `COc1cc2ncnc(Nc3cccc(Cl)c3)c2cc1OC`, the fold change was 0.693 and 0.941 and 0.779.

In the case of `CS(=O)(=O)N1CCc2c(-c3cnc(N)nc3)nc(N3CCOCC3)nc21`, the fold change stood at 0.485.

Regarding `Nc1ccn([C@@H]2O[C@H](CO)[C@@H](O)C2(F)F)c(=O)n1`, the fold change worked out at 2.54.

Turning to `CC(=O)Oc1cc2c(s1)CCN(C(C(=O)C1CC1)c1ccccc1F)C2` (stereo not drawn), the fold change was 0.621 and 0.805.

The test is the same for the next values; noted with them: A549 miR-34 inducible, Hoechst nuclei count, 48 h; measured here: total cells with miR-34 induction; stronger effect = lower value.
As for `O=C(Nc1nc2cccc(-c3ccc(CN4CCS(=O)(=O)CC4)cc3)n2n1)C1CC1`, the cell count came out at 6290.

Take `CNC(=O)c1cc(Oc2ccc(NC(=O)Nc3ccc(Cl)c(C(F)(F)F)c3)c(F)c2)ccn1`: the cell count amounted to 2520.

For the compound `Nc1cccc(-c2cc3c(Oc4cccc(O)c4)ncnc3[nH]2)c1`, the cell count came out at 1790.

`CC(C)(O)CC(=O)NCCn1ccc2ncnc(Nc3ccc(Oc4cccc(C(F)(F)F)c4)c(Cl)c3)c21`: the cell count is 8120.

As for `CNC(=O)c1cc(COc2nnc(Nc3ccc(Cl)cc3)c3ccoc23)ccn1`, the cell count amounted to 5140.

In the case of `COc1cc2ncnc(Nc3cccc(Cl)c3)c2cc1OC`, the cell count is 2650 and 1830 and 6990.

With `CS(=O)(=O)N1CCc2c(-c3cnc(N)nc3)nc(N3CCOCC3)nc21`, the cell count turned out to be 3180.

With `Nc1ccn([C@@H]2O[C@H](CO)[C@@H](O)C2(F)F)c(=O)n1`, the cell count is 2200.

Regarding `CC(=O)Oc1cc2c(s1)CCN(C(C(=O)C1CC1)c1ccccc1F)C2` (stereo not drawn), the cell count is 7600 and 7230.

The same test, now with this note: A549 miR-34 inducible, Hoechst nuclei count, 48 h; measured here: total cells without miR-34 induction.
Take `O=C(Nc1nc2cccc(-c3ccc(CN4CCS(=O)(=O)CC4)cc3)n2n1)C1CC1`: the cell count was found to be 6810.

For the compound `CNC(=O)c1cc(Oc2ccc(NC(=O)Nc3ccc(Cl)c(C(F)(F)F)c3)c(F)c2)ccn1`, the cell count worked out at 2900.

Take `Nc1cccc(-c2cc3c(Oc4cccc(O)c4)ncnc3[nH]2)c1`: the cell count was 1240.

With `CC(C)(O)CC(=O)NCCn1ccc2ncnc(Nc3ccc(Oc4cccc(C(F)(F)F)c4)c(Cl)c3)c21`, the cell count was 8420.

Consider `CNC(=O)c1cc(COc2nnc(Nc3ccc(Cl)cc3)c3ccoc23)ccn1`, for which the cell count was found to be 5820.

Regarding `COc1cc2ncnc(Nc3cccc(Cl)c3)c2cc1OC`, the cell count is 2060 and 1800 and 7760.

`CS(=O)(=O)N1CCc2c(-c3cnc(N)nc3)nc(N3CCOCC3)nc21`: the cell count was 3180.

As for `Nc1ccn([C@@H]2O[C@H](CO)[C@@H](O)C2(F)F)c(=O)n1`, the cell count was 2720.

For `CC(=O)Oc1cc2c(s1)CCN(C(C(=O)C1CC1)c1ccccc1F)C2` (stereo not drawn), the cell count is 8520 and 7750.

The nature of a further test: modifiers of HSF1 nuclear foci, imaging, Selleck Cancer Library (AID 1347162; in the data active means plate-normalised HSF1 focus index below about 0.46). The settings on record: human cells, at 10 µM; SSMD: measured here: HSF1 foci SSMD mean; cell count: measured here: cell number; plate-normalised HSF1 focus index: stronger effect = lower value.
With `O=C1[C@H](Cc2ccc(O)cc2)N2C(=O)CCN(C(=O)NCc3ccccc3)[C@H]2CN1Cc1cccc2ccccc12`, the SSMD amounted to 1.66, the cell count was 6950 and the plate-normalised HSF1 focus index is 1.09 (inactive).

Turning to `CC(C)=CCC/C(C)=C/CC/C(C)=C/CSc1ccccc1C(=O)O`, the SSMD amounted to 2.56, the cell count was 6790 and the plate-normalised HSF1 focus index is 1.15 (inactive).

As for `COc1ccc(-c2cc3nccn3c(Nc3ncccc3C(N)=O)n2)cc1OC`, the plate-normalised HSF1 focus index was 0.994 (inactive), the SSMD was -0.302 and the cell count worked out at 6940.

With `OCCn1cc(-c2ccc3c(c2)CC/C3=N\O)c(-c2ccncc2)n1`, the cell count came to 6750, the plate-normalised HSF1 focus index was 1.09 (inactive) and the SSMD came out at 1.73.

Consider `CNC(=O)c1cc(COc2nnc(Nc3ccc(Cl)cc3)c3ccoc23)ccn1`, for which the cell count is 4310, the SSMD is -14.1 and the plate-normalised HSF1 focus index is 0.266 (active).

Consider `CS(=O)(=O)N1CCc2c(-c3cnc(N)nc3)nc(N3CCOCC3)nc21`, for which the SSMD was -3.29, the cell count is 7210 and the plate-normalised HSF1 focus index was 0.883 (inactive).
